# Measured values as given in ChEMBL document CHEMBL3433997, “St. Jude Leishmania screening dataset” (2016).
# Target: Solute carrier family 2, facilitated glucose transporter member 1 (Homo sapiens) (UniProt P11166)
# Test: ST_JUDE_LEISH: Cytotoxicity at 2uM final concentration against transgenic Leishmania Mexicana promastigotes LmGLUT1 that are glucose transport deficient and complemented with the human glucose transporter GLUT1. Activity is measured by DNA content using SYBR green in vitro
# Type: functional
# Solute carrier family 2, facilitated glucose transporter member 1 (Homo sapiens), sequence (P11166 whole entry): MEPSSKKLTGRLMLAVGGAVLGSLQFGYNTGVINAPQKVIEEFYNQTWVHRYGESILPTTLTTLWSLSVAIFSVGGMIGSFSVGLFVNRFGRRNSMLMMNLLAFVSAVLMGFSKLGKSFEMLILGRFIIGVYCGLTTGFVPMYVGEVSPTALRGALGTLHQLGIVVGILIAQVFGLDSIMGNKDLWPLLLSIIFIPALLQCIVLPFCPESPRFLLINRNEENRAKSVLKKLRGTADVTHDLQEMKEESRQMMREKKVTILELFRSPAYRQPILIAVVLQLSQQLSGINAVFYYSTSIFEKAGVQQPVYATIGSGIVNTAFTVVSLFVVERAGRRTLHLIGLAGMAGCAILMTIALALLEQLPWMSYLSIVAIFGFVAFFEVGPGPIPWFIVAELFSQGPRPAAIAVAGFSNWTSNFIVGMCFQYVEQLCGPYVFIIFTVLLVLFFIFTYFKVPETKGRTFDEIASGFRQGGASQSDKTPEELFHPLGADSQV
row,SMILES,inhibition
1,CN1CCN(c2ccnc3ccc(NC(=O)Cc4ccc(-c5ccncc5)c5ccccc45)cc23)CC1,-3.69%
2,O=C(Nc1ccc(OC2CCN(Cc3ccccc3)CC2)c(Cl)c1)c1ccc(F)cc1,2.05%
3,CC(=O)Nc1ccc(C(=O)Nc2cccc(-c3ccc(-c4nc5cc(F)ccc5[nH]4)s3)c2)cn1,0.96%
4,Cc1cc(C2CCN(CCCCNC(=O)c3ccc(NC(=O)c4ccc(Cl)cc4)cc3)CC2)c(C)cc1OCCN(C)C,9.34%
5,CN1CCC(NCc2ccc(-c3ccc(C(F)(F)F)cc3)cc2)CC1,-0.71%
6,CC(=O)Nc1nc(C(=O)Nc2ccc(-c3ccc(-c4nc5ccccc5[nH]4)cc3)cc2)cs1,4.03%
7,CCCCn1c(Sc2ccc(C#N)c([N+](=O)[O-])c2)nnc1-c1cc(OC)cc(OC)c1,0.5%
8,COc1cc(C)ccc1S(=O)(=O)N1CCCCC(c2ccc(C(F)(F)F)cc2)=N1,10.8%
9,Cc1ccc(NC(=O)c2ccc(CN3CCCN(Cc4cccc(Cl)c4)CC3)cc2)cc1C,3.09%
10,CCC1CN(S(=O)(=O)c2ccc3c(c2)NC(=O)CC(=O)N3)c2cc(Cl)ccc2O1 (stereo not given),2.65%
11,CCCCCC(=O)N1CCOC(CCN2CCc3c(c4ccccc4n3C)C2)(c2ccc(Cl)c(Cl)c2)C1 (stereo not given),10.5%
12,Cc1nc(C)c(-c2ccc(Oc3ccc(Cl)cc3)c(Cl)c2)c(O)c1Br,2.21%
13,O=C(Nc1ccc2c(c1)CNCC2)c1ccc(-c2ccc(Cl)cc2)cc1,105%
14,Cc1ccccc1Oc1ccc(Nc2ccnc(Nc3cccc(C(N)=O)c3)n2)cc1C(F)(F)F,4.26%
15,Cc1cc(C)cc(OCC(O)CN(Cc2cc(Cl)cc(Cl)c2)C(=O)Nc2ccc(Cl)cc2)c1 (stereo not given),0.89%
16,Clc1nc(Cl)c2c(ccn2Cc2ccccc2)n1,1.47%
17,Cn1c(Sc2ncnc3sccc23)nc2ccccc21,2.32%
18,COc1ccc2ncc(F)c(CCN3CC(O)C(CNCc4ccc(F)cc4)C3)c2n1 (stereo not given),3.37%
19,COc1ccc2c(c1)CC1CN(CCCCNC(=O)c3ccc(NC(=O)c4cc(Cl)cc(Cl)c4)cc3)CCN1C2 (stereo not given),3.25%
20,Clc1cccc(Nc2ccc3c(N4CCCCC4)ncnc3n2)c1,12%

row,SMILES,inhibition
1,Fc1cccc(COc2ccc(-n3ccc4c(NCCCn5ccnc5)ncnc43)cc2Cl)n1,1.74%
2,COc1ccc2ccc(F)c(CC(=O)N3CCOC(CNCc4cccc(-c5ccsc5)n4)C3)c2n1 (stereo not given),6.96%
3,COc1cc(Cl)c(C)cc1N(Cc1ccccc1-c1ccccc1)S(=O)(=O)c1ccc(C(F)(F)F)cc1,1.01%
4,N=C(N)NN=Cc1c2ccccc2c(Cl)c2ccc(Cl)cc12,107%
5,CCC(=O)c1ccc(-c2ccc(=O)n(CC(=O)N(CCN(CC)CC)Cc3ccc(-c4ccc(C(F)(F)F)cc4)cc3)n2)cc1,0.37%
6,CCS(=O)(=O)N1CCN(c2nc(-c3ccccc3)nc(COC)c2Cc2ccccc2F)CC1,3.58%
7,COc1ccc2nccc([C@@H](O)CN3CCC(NC(=O)c4nc(Cl)c(Cl)c(N)c4Cl)CC3)c2c1,-0.09%
8,CCCCCCCc1ccc(-c2c(C)[nH]c(C)c(Cl)c2=O)cn1,0.84%
9,CCCC(CNCc1cccc(OC(F)(F)F)c1)CNc1cc(=O)c2ccccc2[nH]1 (stereo not given),3.23%
10,Cc1cc2c(/C=C/C(=O)NC3CCC(CCN4CCc5ccc(C#N)cc5CC4)CC3)cccc2[nH]1 (stereo not given),4%
11,CC(C)(C)C1CCC(C(=O)c2ccc3ccccc3c2O)CC1 (stereo not given),1.28%
12,COc1cc(NC(=O)/C=C/c2cc(F)cc(F)c2F)cc(OCCN2CCC(O)(c3ccccc3)CC2)c1,3.43%
13,CN(C)c1nc2cc(-n3cnc4cc(-c5ccc(Cl)cc5)sc4c3=O)ccc2n1CCCN1CCCCC1,9.33%
14,Cc1ccc(-c2nc3cc(NC(=O)c4ccc([N+](=O)[O-])o4)ccc3o2)cc1Cl,77%
15,Cc1cc(NC(=O)NCCN2CCC(NS(=O)(=O)c3ccc(Br)cc3)C2)c2ccccc2n1 (stereo not given),4.43%
16,Oc1ccc2nc(NCCCc3ccccc3)nc(NCCc3ccccc3)c2c1,3.71%
17,CCC(C)NCC(O)(c1ccc(Cl)cc1)c1ccc(Cl)cc1 (stereo not given),-2.33%
18,Oc1ccc(CCNc2nc(NCCCOc3ccccc3-c3cccc(C(F)(F)F)c3)nc(N3CCNCC3)n2)cc1,4.36%
19,COc1ccc(-c2ccc(NC(=O)c3ccc(Cl)cc3)cc2)cc1CN1CCC(O)CC1,3.31%
20,COc1ccc2nccc([C@@H](O)CN3CCC(NCc4ccc5c(n4)NCCC5)CC3)c2c1,6.88%

# Target: Hexose transporter 1 (Plasmodium falciparum) (UniProt O97467)
# Test: ST_JUDE_LEISH: Cytotoxicity at 2uM final concentration against transgenic Leishmania Mexicana promastigotes LmPfHT that are glucose transport deficient and complemented with the Plasmodium falciparum hexose transporter. Activity is measured by DNA content using SYBR green in vitro
# Type: functional
row,SMILES,inhibition
1,CN1CCN(c2ccnc3ccc(NC(=O)Cc4ccc(-c5ccncc5)c5ccccc45)cc23)CC1,0.37%
2,O=C(Nc1ccc(OC2CCN(Cc3ccccc3)CC2)c(Cl)c1)c1ccc(F)cc1,2%
3,CC(=O)Nc1ccc(C(=O)Nc2cccc(-c3ccc(-c4nc5cc(F)ccc5[nH]4)s3)c2)cn1,1.55%
4,Cc1cc(C2CCN(CCCCNC(=O)c3ccc(NC(=O)c4ccc(Cl)cc4)cc3)CC2)c(C)cc1OCCN(C)C,8.76%
5,CN1CCC(NCc2ccc(-c3ccc(C(F)(F)F)cc3)cc2)CC1,-0.76%
6,CC(=O)Nc1nc(C(=O)Nc2ccc(-c3ccc(-c4nc5ccccc5[nH]4)cc3)cc2)cs1,2.54%
7,CCCCn1c(Sc2ccc(C#N)c([N+](=O)[O-])c2)nnc1-c1cc(OC)cc(OC)c1,3.21%
8,COc1cc(C)ccc1S(=O)(=O)N1CCCCC(c2ccc(C(F)(F)F)cc2)=N1,11.2%
9,Cc1ccc(NC(=O)c2ccc(CN3CCCN(Cc4cccc(Cl)c4)CC3)cc2)cc1C,3.31%
10,CCC1CN(S(=O)(=O)c2ccc3c(c2)NC(=O)CC(=O)N3)c2cc(Cl)ccc2O1 (stereo not given),2.92%
11,CCCCCC(=O)N1CCOC(CCN2CCc3c(c4ccccc4n3C)C2)(c2ccc(Cl)c(Cl)c2)C1 (stereo not given),7.81%
12,Cc1nc(C)c(-c2ccc(Oc3ccc(Cl)cc3)c(Cl)c2)c(O)c1Br,3.03%
13,O=C(Nc1ccc2c(c1)CNCC2)c1ccc(-c2ccc(Cl)cc2)cc1,95.6%
14,Cc1ccccc1Oc1ccc(Nc2ccnc(Nc3cccc(C(N)=O)c3)n2)cc1C(F)(F)F,3.48%
15,Cc1cc(C)cc(OCC(O)CN(Cc2cc(Cl)cc(Cl)c2)C(=O)Nc2ccc(Cl)cc2)c1 (stereo not given),-0.94%
16,Clc1nc(Cl)c2c(ccn2Cc2ccccc2)n1,0.9%
17,Cn1c(Sc2ncnc3sccc23)nc2ccccc21,2.23%
18,COc1ccc2ncc(F)c(CCN3CC(O)C(CNCc4ccc(F)cc4)C3)c2n1 (stereo not given),3.9%
19,COc1ccc2c(c1)CC1CN(CCCCNC(=O)c3ccc(NC(=O)c4cc(Cl)cc(Cl)c4)cc3)CCN1C2 (stereo not given),4.38%
20,Clc1cccc(Nc2ccc3c(N4CCCCC4)ncnc3n2)c1,10.8%

row,SMILES,inhibition
1,Fc1cccc(COc2ccc(-n3ccc4c(NCCCn5ccnc5)ncnc43)cc2Cl)n1,2.45%
2,COc1ccc2ccc(F)c(CC(=O)N3CCOC(CNCc4cccc(-c5ccsc5)n4)C3)c2n1 (stereo not given),6.66%
3,COc1cc(Cl)c(C)cc1N(Cc1ccccc1-c1ccccc1)S(=O)(=O)c1ccc(C(F)(F)F)cc1,0.29%
4,N=C(N)NN=Cc1c2ccccc2c(Cl)c2ccc(Cl)cc12,106%
5,CCC(=O)c1ccc(-c2ccc(=O)n(CC(=O)N(CCN(CC)CC)Cc3ccc(-c4ccc(C(F)(F)F)cc4)cc3)n2)cc1,1.05%
6,CCS(=O)(=O)N1CCN(c2nc(-c3ccccc3)nc(COC)c2Cc2ccccc2F)CC1,2.32%
7,COc1ccc2nccc([C@@H](O)CN3CCC(NC(=O)c4nc(Cl)c(Cl)c(N)c4Cl)CC3)c2c1,-0.22%
8,CCCCCCCc1ccc(-c2c(C)[nH]c(C)c(Cl)c2=O)cn1,1.55%
9,CCCC(CNCc1cccc(OC(F)(F)F)c1)CNc1cc(=O)c2ccccc2[nH]1 (stereo not given),3.46%
10,Cc1cc2c(/C=C/C(=O)NC3CCC(CCN4CCc5ccc(C#N)cc5CC4)CC3)cccc2[nH]1 (stereo not given),4.14%
11,CC(C)(C)C1CCC(C(=O)c2ccc3ccccc3c2O)CC1 (stereo not given),-0.87%
12,COc1cc(NC(=O)/C=C/c2cc(F)cc(F)c2F)cc(OCCN2CCC(O)(c3ccccc3)CC2)c1,1.97%
13,CN(C)c1nc2cc(-n3cnc4cc(-c5ccc(Cl)cc5)sc4c3=O)ccc2n1CCCN1CCCCC1,10.8%
14,Cc1ccc(-c2nc3cc(NC(=O)c4ccc([N+](=O)[O-])o4)ccc3o2)cc1Cl,85.3%
15,Cc1cc(NC(=O)NCCN2CCC(NS(=O)(=O)c3ccc(Br)cc3)C2)c2ccccc2n1 (stereo not given),3.86%
16,Oc1ccc2nc(NCCCc3ccccc3)nc(NCCc3ccccc3)c2c1,4.97%
17,CCC(C)NCC(O)(c1ccc(Cl)cc1)c1ccc(Cl)cc1 (stereo not given),-0.32%
18,Oc1ccc(CCNc2nc(NCCCOc3ccccc3-c3cccc(C(F)(F)F)c3)nc(N3CCNCC3)n2)cc1,4.82%
19,COc1ccc(-c2ccc(NC(=O)c3ccc(Cl)cc3)cc2)cc1CN1CCC(O)CC1,2.62%
20,COc1ccc2nccc([C@@H](O)CN3CCC(NCc4ccc5c(n4)NCCC5)CC3)c2c1,6.43%
